One molecule from PubChem BioAssay AID2284157 (EPA ToxCast) can be followed below.

Activity calls are given as the source filed them. Rule for the calls: active = hit-call score of the fitted dose curve at least 0.9, where 1 is the maximum; inactive = score below 0.9.

Chain of human Leukotriene Receptor CysLT1, CYSLTR1 (gene 10800) (Q9Y271 whole entry, looked up): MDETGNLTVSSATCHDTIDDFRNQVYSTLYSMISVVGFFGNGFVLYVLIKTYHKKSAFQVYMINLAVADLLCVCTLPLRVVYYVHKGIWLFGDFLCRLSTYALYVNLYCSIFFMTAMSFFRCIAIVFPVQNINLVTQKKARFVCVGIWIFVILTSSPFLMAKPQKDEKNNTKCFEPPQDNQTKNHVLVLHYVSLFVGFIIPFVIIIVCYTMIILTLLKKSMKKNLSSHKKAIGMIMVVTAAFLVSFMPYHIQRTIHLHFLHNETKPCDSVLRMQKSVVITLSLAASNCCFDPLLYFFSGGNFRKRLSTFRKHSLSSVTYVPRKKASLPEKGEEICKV

This assay concerns the target human Leukotriene Receptor CysLT1, CYSLTR1 (gene 10800) (UniProt Q9Y271). Briefly: ERF_FR_GPCR_hCYSLTR1: Eurofins (ERF) G Protein-Coupled Receptor (GPCR) Radioligand Binding LeadHunter Assay for human Leukotriene Receptor CysLT1 Agonism. Here is the method: ERF_FR_GPCR_hCYSLTR1 is a biochemical, single-readout assay that uses extracted gene-proteins in a cell-free assay. Measurements were taken 1 hour after chemical dosing in a 96-well plate. See CysLT1 Human Leukotriene GPCR Binding (Agonist Radioligand) Assay, Cerep.ERF_FR_GPCR_hCYSLTR1 is an assay component calculated from the ERF_FR_GPCR_hCYSLTR1 assay. It is designed to measure radioligand binding using a type of binding reporter as detected by scintillation counting with radiometry technology.Data from the assay component ERF_FR_GPCR_hCYSLTR1 was analyzed at the assay endpoint, ERF_FR_GPCR_hCYSLTR1, in the positive analysis fitting direction relative to DMSO as the negative control and baseline of activity. Using a type of binding reporter, gain-of-signal activity can be used to understand changes in binding as they relate to gene CYSLTR1. To generalize the intended target to other relatable targets, this assay endpoint is annotated to the gpcr intended target family, where the subfamily is leukotriene.
Human cells are incubated for 60 minutes at room temprature with [3H]LTD4 ligand (0.3 nM) and leukotriene D4 as control inhibitor.Test Sample Requirements: Minimum for 1) Screen: 60 ul of 10 mM stock -OR- 1 mg (pre-weighed) for 10 uM final testing. 2) Dose Response: 90 ul of 10 mM stock -OR- 1 mg (pre-weighed) for a top concentration at 10 uM.
Take `O=C(/C=C/c1ccc(O)cc1)CC(=O)/C=C/c1ccc(O)cc1`: the concentration at half-maximal activity (AC50) (commonly the concentration giving half of the maximal activity seen) was 5 µM (active).
